Measurements: PubChem BioAssay AID652115 (Broad Institute, 2013)
“And” between values parts separate entries of the source, which are not always exact repeats. Equal entries are not always repeated. Out of some 330,000 compounds screened, about 3,800 (1.2%) were called active. Rule as the data show it: active = inhibition above about 15%; inconclusive = no clear call, values can overlap the other calls; inactive = below that. Only a selection was taken, and actives are over-represented in it overall. A structure can be active in one record and inactive in another.

Each molecule was assayed against NAD-dependent protein deacylase sirtuin-5, mitochondrial (Homo sapiens) (UniProt Q9NXA8) (assay: SIRT5 desuccinylase inhibitors, primary screen, biochemical, fluorescence imaging, single point, set 5 (AID 652115)). Details: Purified SirT5, succinyl-peptide AMC, trypsin-coupled fluorescence; at 15 µM; stronger effect = higher value.
NAD-dependent protein deacylase sirtuin-5, mitochondrial (Homo sapiens), sequence (Q9NXA8 whole entry, looked up): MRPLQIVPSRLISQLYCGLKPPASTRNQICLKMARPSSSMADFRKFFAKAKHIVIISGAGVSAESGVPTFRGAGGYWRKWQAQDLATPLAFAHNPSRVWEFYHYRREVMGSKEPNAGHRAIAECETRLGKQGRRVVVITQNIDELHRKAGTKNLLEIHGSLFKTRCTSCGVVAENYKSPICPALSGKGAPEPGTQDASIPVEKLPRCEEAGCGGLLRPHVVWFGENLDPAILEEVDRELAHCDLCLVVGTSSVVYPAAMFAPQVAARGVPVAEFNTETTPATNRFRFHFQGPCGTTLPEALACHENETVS

Row | SMILES | inhibition
1 | CCCC#Cc1ccc([C@H]2[C@@H](CO)N3CCCCN(S(=O)(=O)Cc4ccccc4)C[C@H]23)cc1 | 37.3% (active)
2 | C[C@@H]1CN([C@H](C)CO)S(=O)(=O)c2ccc(C3=CCCC3)cc2O[C@H]1CN(C)C(=O)Nc1ccc2c(c1)OCO2 | 7.25% (inactive)
3 | O=C(Cc1ccc([N+](=O)[O-])cc1)NCCS(=O)(=O)N1CCN(c2ccccc2)CC1 | -5.2% (inactive)
4 | C[C@@H]1CCCCO[C@H](CN(C)CC2CCCCC2)[C@H](C)CN([C@H](C)CO)C(=O)c2cc(NS(=O)(=O)c3ccc(F)cc3)ccc2O1 | 16% (active)
5 | COc1cccc(S(=O)(=O)N2C[C@@H]3N[C@H](C2)C3c2ccc(-c3cccc(C(=O)N(C)C)c3)cc2)c1 (stereo partly drawn) | 1.44% (inactive) and 6.3% (inactive)
6 | CN(C)CC(=O)Nc1ccc2c(c1)[C@H]1C[C@H](CC(=O)NCc3ccccn3)O[C@@H](CO)[C@H]1O2 | -6.14% (inactive)
7 | O=C(Nc1cc(Cl)cc(Cl)c1)N[C@@H]1CC[C@H](CCNS(=O)(=O)c2cccc(F)c2)O[C@H]1CO | 2.03% (inactive)
8 | COc1ccccc1S(=O)(=O)N1C[C@@H]2N[C@H](C1)C2c1ccc(-c2cccc(C)c2)cc1 (stereo partly drawn) | 1.28% (inactive) and 16.2% (active)
9 | COc1ccc(C#Cc2cnc3c(c2)C(=O)N([C@H](C)CO)C[C@H](C)[C@H](CN(C)C(=O)CC2CC2)O3)cc1 | 8.29% (inactive)
10 | CN(C)CCCCCN(C)Cc1cc2ccccc2o1 | 36.8% (active)
11 | CO[C@@H]1CN(C)C(=O)c2ccc(NC(=O)Nc3cc(F)ccc3F)cc2OC[C@@H](C)N(C)C[C@@H]1C | 4.44% (inactive)
12 | COCC(=O)N(C)C[C@@H]1Oc2cc(C#Cc3cccnc3)ccc2S(=O)(=O)N([C@H](C)CO)C[C@H]1C | -3.01% (inactive)
13 | C[C@@H]1CN([C@@H](C)CO)S(=O)(=O)c2ccc(-c3cccc(F)c3)cc2O[C@@H]1CN(C)S(=O)(=O)c1ccccc1 | 12% (inactive)
14 | C[C@H](CO)N1C[C@H](C)[C@H](CN(C)C(=O)CCC(F)(F)F)OCCCC[C@H](C)Oc2ccc(NS(=O)(=O)c3ccc(F)cc3)cc2C1=O | 6.37% (inactive)
15 | O=C(C[C@H]1CC[C@H]2[C@@H](COC[C@H](O)CN2Cc2nccs2)O1)NCc1ccc(Oc2ccccc2)cc1 | -0.449% (inactive)
16 | Cc1noc(C)c1NC(=O)N(C)C[C@@H]1Oc2cc(Br)ccc2S(=O)(=O)N([C@@H](C)CO)C[C@H]1C | -3.62% (inactive) and 22.1% (active)
17 | C[C@@H]1CCCCO[C@H](CN(C)Cc2ccc(Cl)c(Cl)c2)[C@H](C)CN([C@@H](C)CO)C(=O)c2cc(NC(=O)CCC(F)(F)F)ccc2O1 | 11% (inactive)
18 | CCC(=O)N1C[C@@H](C)[C@H](OC)CN(C)C(=O)c2cc(NC(=O)NC3CCCC3)ccc2OC[C@H]1C | 3.98% (inactive)
19 | O=C(C1CCCCC1)N1C[C@@H]2N[C@H](C1)C2c1ccc(-c2cccc(F)c2)cc1 (stereo partly drawn) | 1.22% (inactive) and 3.71% (inactive)
20 | N#Cc1ccc(-c2ccc(C3[C@@H]4CN(S(=O)(=O)c5ccccc5F)C[C@H]3N4)cc2)cc1 (stereo partly drawn) | -1.48% (inactive) and -0.825% (inactive)
21 | Nc1nc2c(ncn2[C@@H]2O[C@H](CNS(=O)(=O)N3CCc4ccccc4C3)[C@@H](O)[C@H]2O)c(=O)[nH]1 | 2.78% (inactive)
22 | Cc1cccc(-c2ccc([C@H]3[C@H](CO)N4CCCCN(S(=O)(=O)c5cn(C)cn5)C[C@@H]34)cc2)c1 | -2.31% (inactive)
23 | C[C@@H]1CN([C@@H](C)CO)S(=O)(=O)c2ccc(C#CCC3CCCC3)cc2O[C@@H]1CN(C)C | 2.36% (inactive)
